PubChem BioAssay (Tox21)
Records with an inconclusive call do not appear. Calls of active or inactive are those of the source. Unless noted, calls follow the shape of the dose curve; as a rule, active = well fitted curve in the direction sought with a large enough effect in the repeat runs; inconclusive = weak or mixed curves; inactive = no such curve, though single readings can be large; an effect the other way counts as inactive or inconclusive.

Key:
[1] = qHTS assay to identify small molecule antagonists of the estrogen receptor alpha (ER-alpha) signaling pathway using the BG1 cell line in the presence of 0.1 nM 17-beta-estradiol - cell viability counter screen (AID 1259241); also: nearly all actives have a fitted effect of over 40% in size
Procedure, shortened: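 The cell line endogenously expresses full-length ER-alpha and carries four EREs driving luciferase. Cells are cultured 5 days hormone-free, treated 22 hr with compounds and 0.1 nM estradiol, then viability is read by fluorescence.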

[2] = qHTS assay to identify small molecule antagonists of the androgen receptor (AR) signaling pathway using the MDA cell line in the presence of 0.5 nM R1881 - cell viability counter screen (AID 1259242); also: nearly all actives have a fitted effect of over 45% in size
Procedure, shortened: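 MDA-kb2 cells (MMTV-luciferase, AR/GR responsive) were treated with compounds plus 0.5 nM R1881 (final) for 16 hr at 37C, 0% CO2. Viability was then read in the same wells as live-cell protease fluorescence (CellTiter-Fluor, 30 min).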

[3] = target: Estrogen receptor (Homo sapiens) (UniProt P03372); assay: qHTS assay to identify small molecule antagonists of the estrogen receptor alpha (ER-alpha) signaling pathway using the BG1 cell line in the presence of 0.1 nM 17-beta-estradiol (AID 1259244); also: nearly all actives have a fitted effect of over 50% in size
Procedure, shortened: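 VM7Luc4E2 cells (endogenous full-length ER-alpha, 4×ERE-luciferase), kept 5 days in phenol red-free, charcoal-stripped FBS medium; 4,000 cells/well. Compounds added with 0.1 nM (final) 17beta-estradiol, 22 hr at 37C; luminescence read with ONE-Glo after 30 min.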

[4] = qHTS assay to identify small molecule HDAC inhibitors (AID 1259364); also: top concentration of the series differs between compounds; nearly all actives have a fitted effect of over 45% in size
Procedure, shortened: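 Wild-type HCT-116 cells, plated overnight at 37 C, exposed to compounds 2 hr at 37 C; luminogenic HDAC-Glo substrate then added 30 min at room temperature. Luminescence reports relative endogenous class I/II HDAC activity.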

[5] = qHTS assay to identify small molecule HDAC inhibitors - cell viability counter screen (AID 1259365); also: series mostly up to about 92 µM; nearly all actives have a fitted effect of over 50% in size
Procedure, shortened: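 Viability readout: CellTiter-Glo luminescence. Wild-type HCT-116 cells, 2hr compound treatment following overnight attachment at 37 C.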

[6] = qHTS assay to identify small molecule agonists of the sonic hedgehog signaling (Shh) pathway (AID 1259368; calls by dose curve;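 also: NIH/3T3-derived 3T3Gli1-Luc cells carrying a stable Gli1-driven firefly luciferase reporter; series mostly up to about 92 µM; nearly all actives have a fitted effect of over 15% in size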)
Procedure, shortened: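 NIH/3T3-derived 3T3Gli1-Luc cells with stably integrated Gli1-driven firefly luciferase, 2,000 cells/well, compounds added after 4 hr. Incubated 24 hr at 37C, 5% CO2; luminescence read after 30 min with luciferase reagent at room temperature.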

[7] = qHTS assay to identify small molecule antagonists of the sonic hedgehog signaling (Shh) pathway (AID 1259369; calls by dose curve; also: nearly all actives have a fitted effect of over 45% in size)
Procedure, shortened: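 NIH/3T3-derived Gli1-Luc reporter cells plated 4 h, dosed with compound, then stimulated with conditioned medium for 24 h at 37 C. Firefly luciferase luminescence read after 30 min with detection reagent at room temperature.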

[8] = target: Estrogen receptor beta (Homo sapiens) (UniProt Q92731); assay: qHTS assay to identify small molecule agonists of the estrogen receptor beta (ER-beta) signaling pathway (AID 1259377; active = well fitted activation curve with a large enough effect in the signal ratio in the repeat runs, not every such curve was filed as active; the % refers to the signal ratio)
Procedure, shortened: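 A UAS-controlled beta-lactamase reporter in ER-beta-UAS-bla HEK293T cells reports receptor activation. Compounds act for 16 hr at 37C in 2% charcoal-stripped serum, and a FRET substrate is read by fluorescence after 2 hours.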

[9] = target: Estrogen receptor beta (Homo sapiens) (UniProt Q92731); assay: qHTS assay to identify small molecule antagonists of the estrogen receptor beta (ER-beta) signaling pathway (AID 1259378; active = well fitted inhibition curve with a large enough effect in the signal ratio in the repeat runs, not every such curve was filed as active; the % refers to the signal ratio)
Procedure, shortened: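 ER-beta-UAS-bla HEK293T cells in 2% charcoal-stripped FBS medium treated with compound plus 1nM final 17-beta-estradiol for 16 hr at 37C. Beta-lactamase reporter read by FRET substrate fluorescence after 2 hours at room temperature.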

[10] = target: Androgen receptor (Homo sapiens) (UniProt P10275); assay: qHTS assay to identify small molecule agonists of the androgen receptor (AR) signaling pathway in the presence of an antagonist (AID 1259381; calls by dose curve; also: nearly all actives have a fitted effect of over 15% in size)
Procedure, shortened: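 MDA-kb2 cells carrying MMTV-luciferase (AR/GR responsive), 3,000 cells/well, co-treated with 3.0 uM nilutamide final. Compounds at 15 concentrations, 16 hr at 37C without CO2. Luciferase luminescence read after 30 min with ONE-Glo.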

[11] = qHTS assay to identify small molecule antagonists of the estrogen receptor beta (ER-beta) signaling pathway - cell viability counter screen (AID 1259382); also: series mostly up to about 92 µM; nearly all actives have a fitted effect of over 55% in size
Procedure, shortened: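 ER-beta-UAS-bla HEK293T cells in 2% charcoal-stripped FBS medium, treated with compound plus 1 nM 17-beta-estradiol for 16 h at 37C. Viability read by CellTiter-Glo luminescence after 30 min at room temperature in the same wells.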

[12] = qHTS assay to identify small molecule agonists of the androgen receptor (AR) signaling pathway in the presence of an antagonist - cell viability counter screen (AID 1259379);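 also: MDA-kb2 human breast cancer cells carrying an MMTV luciferase reporter; series mostly up to about 92 µM; nearly all actives have a fitted effect of over 25% in size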
Procedure, shortened: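 MDA-kb2 cells (MMTV-luciferase, AR/GR), 3,000/well, 5 h attachment, then 3.0 µM nilutamide (final) and compounds at 15 concentrations. Viability by CellTiter-Fluor fluorescence after 16 h at 37 °C, 0% CO2, in the reporter wells.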

[13] = target: Estrogen receptor (Homo sapiens) (UniProt P03372); assay: qHTS assay to identify small molecule agonists of the estrogen receptor alpha (ER-alpha) signaling pathway in the presence of an antagonist (AID 1259383; calls by dose curve; also: top concentration of the series differs between compounds; nearly all actives have a fitted effect of over 15% in size)
Procedure, shortened: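 VM7Luc4E2 cells express endogenous full-length ER-alpha with an ERE-luciferase reporter and were hormone-deprived for 5 days. Compounds at 15 concentrations were added with 10.0nM ICI-182,780 for 22hr at 37C. Luminescence was read with ONE-Glo.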

[14] = qHTS assay to identify small molecule agonists or antagonists of the thyroid stimulating hormone receptor (TSHR) signaling pathway - wild type cell line counter screen (AID 1259384; calls by dose curve)
Procedure, shortened: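 Wild-type Hek293 cells, 800/well, 18 h at 37C, then compound with Ro20-1724 for 30 min RT. cAMP by HTRF (cAMP-d2/anti-cAMP cryptate), 1 h RT, fluorescence read. 15 concentrations, triplicates.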

[15] = target: Thyrotropin receptor (Homo sapiens) (UniProt P16473); assay: qHTS assay to identify small molecule antagonists of the thyroid stimulating hormone receptor (TSHR) signaling pathway (AID 1259385; calls by dose curve; also: nearly all actives have a fitted effect of over 20% in size)
Procedure, shortened: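 TSHR-HEK293 cells (800/well) plated 18 h, then compounds with Ro20-1724 and TSH at 1.5 ng/mL final, 30 min at room temperature. cAMP quantified by HTRF (cAMP-d2/anti-cAMP-cryptate, 1 h); 15 concentrations in triplicate.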

[16] = qHTS assay to identify small molecule agonists of the sonic hedgehog signaling (Shh) pathway - cell viability counter screen (AID 1259366); also: nearly all actives have a fitted effect of over 50% in size
Procedure, shortened: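 Viability measured fluorometrically (CellTiter-Fluor, 1hr, 37C) in 3T3 Gli1-Luc reporter cells after 23hr compound exposure within a 24hr incubation at 37C/5% CO2.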

[17] = qHTS assay to identify small molecule antagonists of the sonic hedgehog signaling (Shh) pathway - cell viability counter screen (AID 1259367); also: nearly all actives have a fitted effect of over 55% in size
Procedure, shortened: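 Seed 3T3 Gli1-Luc cells at 2,000 per well; incubate 4 hr; add compound in DMSO, then conditioned medium; incubate at 37C with 5% CO2; add CellTiter-Fluor after 23 hr; read fluorescence 1 hr later.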

[18] = qHTS assay to identify small molecule agonists of the estrogen receptor beta (ER-beta) signaling pathway - cell viability counter screen (AID 1259380); also: nearly all actives have a fitted effect of over 30% in size
Procedure, shortened: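 ER-beta-UAS-bla HEK293T cells in medium with 2% charcoal-stripped FBS, pre-incubated 6 hr, then treated 16 hr at 37C. Cytotoxicity read in the same wells by CellTiter-Glo luminescence after 30 min at room temperature.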

[19] = qHTS assay to identify small molecule phospholipidosis (PLD) inducers (AID 1259344; active = well fitted curve in the direction sought with a large enough effect; an effect the other way counts as inactive or inconclusive)
Procedure, shortened: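 Quantitative HTS in HepG2: compound plus LipidTOX Red dye for 24 h, paraformaldehyde fixation with Hoechst 33342, widefield high-content imaging; amiodarone as positive and DMSO as negative control.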
% is scaled to controls: 0 for no effect and ±100 for the full control effect.

Estrogen receptor beta (Homo sapiens), sequence (Q92731 whole entry, looked up): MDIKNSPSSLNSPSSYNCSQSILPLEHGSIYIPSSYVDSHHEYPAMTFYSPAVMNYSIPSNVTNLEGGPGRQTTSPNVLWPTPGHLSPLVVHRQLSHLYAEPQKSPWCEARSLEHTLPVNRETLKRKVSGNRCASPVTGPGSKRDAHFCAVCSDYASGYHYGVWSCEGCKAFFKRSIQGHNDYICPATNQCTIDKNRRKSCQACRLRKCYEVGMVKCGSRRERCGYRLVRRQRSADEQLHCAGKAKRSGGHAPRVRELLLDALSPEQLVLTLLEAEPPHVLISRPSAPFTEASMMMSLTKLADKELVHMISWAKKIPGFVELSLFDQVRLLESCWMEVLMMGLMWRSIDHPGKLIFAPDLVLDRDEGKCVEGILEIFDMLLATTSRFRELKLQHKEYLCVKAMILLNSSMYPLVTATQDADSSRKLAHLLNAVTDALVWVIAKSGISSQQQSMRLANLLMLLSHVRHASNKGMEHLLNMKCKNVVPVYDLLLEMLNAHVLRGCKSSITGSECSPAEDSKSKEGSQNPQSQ
Thyrotropin receptor (Homo sapiens), sequence (P16473 whole entry, looked up): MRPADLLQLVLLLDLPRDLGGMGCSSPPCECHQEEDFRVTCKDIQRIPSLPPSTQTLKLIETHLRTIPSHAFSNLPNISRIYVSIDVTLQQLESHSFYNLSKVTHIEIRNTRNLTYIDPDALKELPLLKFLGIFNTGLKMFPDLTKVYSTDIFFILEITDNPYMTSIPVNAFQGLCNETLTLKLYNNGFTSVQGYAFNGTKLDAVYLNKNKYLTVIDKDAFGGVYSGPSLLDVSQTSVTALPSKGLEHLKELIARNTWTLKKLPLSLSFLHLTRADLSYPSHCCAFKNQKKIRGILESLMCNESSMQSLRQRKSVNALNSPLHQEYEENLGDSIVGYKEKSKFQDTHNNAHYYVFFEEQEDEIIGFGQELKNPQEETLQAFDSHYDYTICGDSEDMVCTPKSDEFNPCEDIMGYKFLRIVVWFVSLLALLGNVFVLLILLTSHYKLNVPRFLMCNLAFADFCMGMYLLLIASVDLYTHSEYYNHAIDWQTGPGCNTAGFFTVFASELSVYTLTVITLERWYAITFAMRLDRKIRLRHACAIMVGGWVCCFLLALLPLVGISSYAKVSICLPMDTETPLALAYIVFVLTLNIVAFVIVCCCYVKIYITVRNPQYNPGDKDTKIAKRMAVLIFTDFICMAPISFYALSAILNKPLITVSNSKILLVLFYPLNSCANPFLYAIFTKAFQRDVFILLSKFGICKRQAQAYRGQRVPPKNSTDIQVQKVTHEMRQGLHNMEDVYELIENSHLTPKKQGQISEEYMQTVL
Estrogen receptor (Homo sapiens), sequence (P03372 whole entry, looked up): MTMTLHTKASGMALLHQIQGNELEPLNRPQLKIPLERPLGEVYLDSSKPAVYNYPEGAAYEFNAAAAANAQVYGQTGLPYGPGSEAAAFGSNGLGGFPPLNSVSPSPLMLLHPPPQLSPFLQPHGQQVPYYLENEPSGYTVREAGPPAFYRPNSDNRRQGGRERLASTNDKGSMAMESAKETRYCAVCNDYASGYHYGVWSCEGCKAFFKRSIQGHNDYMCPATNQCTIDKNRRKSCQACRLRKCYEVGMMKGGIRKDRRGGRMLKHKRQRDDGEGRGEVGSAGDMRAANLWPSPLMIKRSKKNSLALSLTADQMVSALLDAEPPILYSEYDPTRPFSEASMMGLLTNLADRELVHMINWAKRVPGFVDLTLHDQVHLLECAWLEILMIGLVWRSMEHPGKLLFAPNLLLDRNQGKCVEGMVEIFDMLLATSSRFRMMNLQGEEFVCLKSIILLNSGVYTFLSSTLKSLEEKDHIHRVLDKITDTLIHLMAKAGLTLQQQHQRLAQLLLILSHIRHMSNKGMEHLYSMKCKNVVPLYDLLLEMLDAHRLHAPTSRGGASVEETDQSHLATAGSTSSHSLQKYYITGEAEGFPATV
Androgen receptor (Homo sapiens), sequence (P10275 whole entry, looked up): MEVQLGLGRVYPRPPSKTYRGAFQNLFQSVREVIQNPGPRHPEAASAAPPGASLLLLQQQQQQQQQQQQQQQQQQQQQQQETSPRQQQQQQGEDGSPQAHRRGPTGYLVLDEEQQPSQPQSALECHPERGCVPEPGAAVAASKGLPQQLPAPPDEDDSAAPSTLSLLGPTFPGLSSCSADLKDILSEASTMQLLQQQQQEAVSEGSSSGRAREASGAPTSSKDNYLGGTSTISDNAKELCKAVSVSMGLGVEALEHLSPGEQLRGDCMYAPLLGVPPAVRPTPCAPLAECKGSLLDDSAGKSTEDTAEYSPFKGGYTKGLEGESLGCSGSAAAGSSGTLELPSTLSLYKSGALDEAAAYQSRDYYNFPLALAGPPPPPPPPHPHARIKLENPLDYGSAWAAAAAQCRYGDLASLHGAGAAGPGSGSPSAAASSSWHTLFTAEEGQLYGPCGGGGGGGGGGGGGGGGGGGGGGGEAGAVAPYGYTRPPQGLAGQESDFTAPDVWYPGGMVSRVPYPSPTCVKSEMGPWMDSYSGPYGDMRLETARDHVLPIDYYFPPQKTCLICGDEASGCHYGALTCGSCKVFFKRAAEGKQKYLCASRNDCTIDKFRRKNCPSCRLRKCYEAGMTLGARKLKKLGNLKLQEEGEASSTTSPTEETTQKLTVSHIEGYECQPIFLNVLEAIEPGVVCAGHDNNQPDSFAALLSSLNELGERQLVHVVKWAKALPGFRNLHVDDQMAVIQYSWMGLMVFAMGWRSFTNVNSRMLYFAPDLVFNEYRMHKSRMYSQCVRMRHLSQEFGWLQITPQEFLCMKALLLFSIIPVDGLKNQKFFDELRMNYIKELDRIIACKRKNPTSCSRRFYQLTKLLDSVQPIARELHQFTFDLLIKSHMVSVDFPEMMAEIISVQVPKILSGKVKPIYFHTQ

C[C@H](CN1CCOCC1)C(C(=O)N1CCCC1)(c1ccccc1)c1ccccc1
inactive: outcome [1] | Potency [2] | Potency [3] | Potency [4] | outcome [5] | outcome [6] | Potency [7] | Potency [8] | outcome [9] | Potency [10] | Potency [11]

CC(Cc1ccccc1)NCCn1cnc2c1c(=O)n(C)c(=O)n2C (stereo unspecified)
inactive: outcome [1] | Potency [2] | Potency [3] | Potency [4] | outcome [5] | outcome [6] | Potency [7] | outcome [9] | Potency [12] | Potency [11] | Potency [13] | outcome [14] | outcome [15]

ClCCCCl
inactive: outcome [1] | Potency [2] | Potency [4] | outcome [5] | Potency [16] | Potency [17] | outcome [6] | Potency [7] | Potency [8] | outcome [9] | Potency [12] | Potency [18] | Potency [11] | outcome [14] | outcome [15]

CCCCCCC1CCOC1=O (stereo unspecified)
inactive: outcome [1] | Potency [2] | Potency [4] | outcome [5] | Potency [16] | Potency [17] | outcome [6] | Potency [7] | Potency [8] | outcome [9] | Potency [12] | Potency [11] | outcome [14] | outcome [15]

C(COCC1CO1)OCC1CO1 (stereo unspecified)
inactive: outcome [1] | Potency [2] | Potency [3] | Potency [4] | outcome [5] | Potency [16] | Potency [12] | Potency [11] | outcome [14] | outcome [15]

CCCN1CCC[C@@H]2Cc3[nH]ncc3C[C@H]21
inactive: outcome [1] | Potency [2] | Potency [3] | Potency [4] | outcome [5] | Potency [16] | outcome [6] | outcome [9] | Potency [18] | Potency [11] | outcome [14] | outcome [15]

COC(=O)[C@@H](N)CCCN/C(N)=N/[N+](=O)[O-]
inactive: outcome [1] | Potency [2] | Potency [19] | Potency [4] | outcome [5] | Potency [16] | Potency [17] | outcome [6] | Potency [7] | Potency [12] | Potency [18] | Potency [11] | outcome [14] | outcome [15]

COc1ccc2c(C(=O)c3ccc(Cl)cc3)c(C)n(CC(=O)O)c2c1
inactive: outcome [1] | Potency [2] | Potency [19] | Potency [4] | outcome [5] | Potency [16] | Potency [17] | Potency [7] | Potency [8] | Potency [12] | Potency [11]

CC(=O)OCC1=C(C(=O)O)N2C(=O)[C@@H](N)[C@H]2SC1
inactive: activity change, negative = cytotoxicity [1] 4.49% [at 19 µM] | viability change, negative = cytotoxic [2] 4.78% [at 19 µM] | activity change, negative = inhibition [4] -0.068% [at 19 µM] | activity change, negative = cytotoxicity [5] 0.172% [at 19 µM] | viability change, negative = cytotoxic [16] 1.92% [at 19 µM] | viability change, negative = cytotoxic [17] 0.909% [at 19 µM] | activity change [6] 0.594% [at 18.9 µM] | activity change, negative = inhibition [7] 1.15% [at 19 µM] | activation [8] -0.931% [at 19 µM] | activity, negative = inhibition [9] 21.8% [at 19 µM] | activity change, negative = cytotoxicity [12] 4.78% [at 19 µM] | activity change, negative = cytotoxicity [18] 0.632% [at 19 µM] | activity change, negative = cytotoxicity [11] -2.02% [at 19 µM] | cAMP activity change [14] 4.85% [at 18.9 µM] | activity change, negative = inhibition [15] 1.01% [at 19 µM]

CCNP(=S)(OC)O/C(C)=C/C(=O)OC(C)C (stereo unspecified)
inactive: outcome [1] | Potency [2] | Potency [3] | outcome [5] | Potency [16] | Potency [8] | outcome [9] | Potency [12] | Potency [18] | Potency [11] | Potency [13]

CCCCCCCCBr
inactive: outcome [1] | Potency [2] | Potency [4] | outcome [5] | Potency [16] | Potency [17] | outcome [6] | Potency [7] | Potency [8] | outcome [9] | Potency [12] | Potency [18] | Potency [11] | outcome [14] | outcome [15]

O=C(Cl)c1ccccc1
inactive: outcome [1] | Potency [2] | Potency [3] | Potency [4] | outcome [5] | Potency [16] | outcome [6] | Potency [18] | Potency [11] | outcome [14] | outcome [15]

CCCOC(=O)Cc1ccc(OCC(=O)N(CC)CC)c(OC)c1
inactive: outcome [1] | Potency [2] | Potency [4] | outcome [5] | Potency [16] | Potency [17] | outcome [6] | Potency [7] | Potency [8] | outcome [9] | Potency [12] | Potency [11] | outcome [14] | outcome [15]

C=CCc1cc(OC)c2c(c1)OCO2
inactive: outcome [1] | Potency [2] | Potency [4] | outcome [5] | Potency [16] | Potency [17] | outcome [6] | Potency [7] | Potency [8] | outcome [9] | Potency [12] | Potency [18] | Potency [11] | outcome [14] | outcome [15]
